This note sets out measurements from PubChem BioAssay (NCI).

The panel holds about 83,000 compounds, 20% with a hit somewhere; the sample as a whole holds those more often.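 The endpoint reported here, percent growth, reads 100 for growth as untreated, 0 for no net growth and -100 for all cells dead.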 Unmarked numbers belong to inactive results. Calls of active or inactive are those of the source. How the source made its calls: active means growth percent below 10; inactive means the rest.

The test system of the assay is MDA-MB-468 breast. The experiment in a line: NCI-60 one-dose screen, 48 h (100 = growth as untreated, 0 = no growth, -100 = all killed). As to conditions: 10 µM unless noted.
On to `Cc1cc(N/C=c2\sc3ncnn3c2=O)no1`, for which the growth was 101%.

For `CN(C)c1ccc2cc(-c3nc4ccccc4s3)c(N)nc2c1`, the growth was 56.9%. To `C=C(C)[C@@H]1CC[C@]2(CN)CC[C@]3(C)[C@H](CC[C@@H]4[C@@]5(C)CCCNC(C)(C)[C@@H]5CC[C@]43C)[C@@H]12` belongs -65.5% (active); to `O=[N+]([O-])c1cc(-c2ccccc2)c(O)c([N+](=O)[O-])c1`, 71.5%; to `CC(C)CCOc1ccc(-c2n[nH]c(C(F)(F)F)c2-c2cncc(C#N)c2)c(O)c1`, -26.4% (active). To `O=[N+]([O-])c1cccc(-c2nc3sccn3c2-c2ccnc(NCCCNS(=O)(=O)c3ccc(F)cc3)n2)c1` belongs -8.54% (active).

In the case of `COc1cc(OC)cc(-c2ccc(-c3ccc(C(=N)N)cn3)o2)c1`, the growth was -69.9% (active). As to `COc1ccc(/C=C2/SC(=O)N(CC(=O)N3CCN(c4cc5c(cc4F)c(=O)c(C(=O)O)cn5C4CC4)CC3)C2=O)cc1`, the growth is 108%. Next, `O=C(Cc1ccccn1)C(F)(F)C(F)(F)C(F)(F)F`: 115%; `CC(C)(C)c1nc(-c2cccc(NS(=O)(=O)c3c(F)cccc3F)c2F)c(-c2ccnc(N)n2)s1`: 140%. Next, `CCC(CC)NCC(C)(C)O`: 104%; `CC(=O)OC[C@]12CC[C@@H](C(=O)/C=C/c3cccnc3)[C@@H]1[C@H]1CC[C@@H]3[C@@]4(C)CC[C@H](OC(C)=O)C(C)(C)[C@@H]4CC[C@@]3(C)[C@]1(C)CC2`: -44% (active); `Cc1cc(NC(=O)CSCC(=O)O)no1`: 114%.
